Experimental data reported in PubChem BioAssay AID743327 (National Center for Advancing Translational Sciences (NCATS), 2014).
A number with no mark means an inactive call. Calls of active or inactive are those of the source. Calls follow the shape of the full dose curve. *1 amine or outer side, *2 acyl side, *3 side chain or, on linkers, in order; H or OH if unused. Where a SMILES comes first, the peptide text is derived from it. Bridges are numbered along the chain shown (N, C = ends). Roman numbers before positions name the chains, in order. [ ]: non-standard residue; d: D form. Actinocin(9to1) = Cc1c2oc3c(C)ccc(C(=O)[*:1])c3nc-2c(C(=O)[*:2])c(N)c1=O; NMeV = CN[CH](C(=O)O)C(C)C; Orn = NCCC[C@H](N)C(=O)O; Sar = CNCC(=O)O

assay: qHTS profiling of Chloroquine Analogs as inhibitors of Plasmodium falciparum (HB3) proliferation; conditions: P. falciparum HB3 proliferation; series mostly up to 28.7 µM; activity change, negative = inhibition: at the top concentration
Description: Plasmodium falciparum is a virulent malarial parasite that kills 1-2 million people worldwide each year. Transmitted by mosquitoes, the sporozoite form of the parasite enters the blood stream to infect hepatocytes, where they become merozoites that infect red blood cells (erythrocytes). Within erythrocytes, merozoites begin a […] cycle of growth and division, after which the parasite is released to infect new red blood cells. Gametocytes, which form within erythrocytes as well, circulate in the bloodstream and are ingested by the mosquito, thereby completing the life cycle. To profile malarial isolates for differential chemical responses and to identify inhibitors of malarial growth, an assay that measures P. falciparum growth and replication within erythrocytes was employed. This assay uses a DNA binding fluorescent dye (SYBR Green) to detect parasite DNA following cell lysis. Because mature erythrocytes lack DNA, only Plasmodium-derived DNA is detected.
The SYBR Green viability assay was adapted from a method described previously (Plouffe et al., 2008). For screening 3 ul culture medium was dispensed into 1536 well black clear bottom plates (Aurora Biotechnologies) using a Multidrop Combi (Thermo Fisher Scientific Inc.), 23 nL compounds in DMSO were added by a pin tool (Kalypsys), and 5 ul of erythrocytes infected with P. falciparum (0.3% parasitemia, 2.5% hematocrit final concentration) were added. The plates were incubated at 37 C in a humidified incubator in 5% CO2 for 72 h, and 2 ul lysis buffer (20 mM Tris HCl, 10 mM EDTA, 0.16% saponin, 1.6% triton X, 10X SYBR Green I supplied as 10,000X […] by Invitrogen) was added to each well. The plates were mixed for 25 sec with gentle shaking and incubated overnight at room temperature in the dark. The following morning, fluorescence intensity at 485(14) nm excitation and 535(25) nm emission wavelengths was measured on an EnVision (Perkin Elmer) plate reader. Plate reads were normalized relative to the control inhibitor (0.29 uM artemisinin) and vehicle (DMSO) wells present on each plate and then corrected by an algorithm using vehicle-only control plates at the beginning and end of the compound plate stack.

| Structure (SMILES) | Potency | activity change, negative = inhibition |
| --- | --- | --- |
| CC(C)(C)c1cc(O)c(CN)c(C(C)(C)C)c1 | 0.15 µM (active) |  |
| Cc1cccc(C)c1OCC(N)C(C)C (stereo not given) | 18.8 µM (active) |  |
| C[C@@H]1[C@@H](C(=O)C[C@H]2O[C@@H]3O[C@]4(C)CC[C@@H]5[C@H](C)CC[C@@H]([C@H]2C)[C@@]35OO4)O[C@@H]2O[C@]3(C)CC[C@H]4[C@H](C)CC[C@@H]1[C@@]24OO3 |  | -101% |
| COc1cc(NC(C)CCCN)c2ncccc2c1 (stereo not given) | 0.804 µM (active) |  |
| CCc1ccc(OCc2ccccc2C(=O)Nc2ccc3nc(C)cc(N)c3c2)cc1 | 1.19 µM (active) |  |
| CC(CNC1CCCCC1)OC(=O)c1ccccc1 (stereo not given) |  | -7.06% [at 14.2 µM] |
| CC(C)C[C@@H]1NC(=O)[C@H](CCCN)NC(=O)[C@H](C(C)C)NC(=O)[C@@H]2CCCN2C(=O)[C@@H](Cc2ccccc2)NC(=O)[C@H](CC(C)C)NC(=O)[C@H](CCCN)NC(=O)[C@H](C(C)C)NC(=O)[C@@H]2CCCN2C(=O)[C@@H](Cc2ccccc2)NC1=O (cyclo(V[Orn]L[dF]PV[Orn]L[dF]P)) |  | -102% |
| O=C(O)c1cn(C2CC2)c2cc(N3CCNCC3)c(F)cc2c1=O |  | -16.3% |
| C[C@@H]1CC[C@H]2[C@@H](C)C(=O)O[C@@H]3OC4(C)CC[C@@H]1C32OO4 (stereo not given in full) |  | -99.5% [at 57.5 µM] |
| Cc1c2oc3c(C)ccc(C(=O)NC4C(=O)NC(C(C)C)C(=O)N5CCCC5C(=O)N(C)CC(=O)N(C)C(C(C)C)C(=O)OC4C)c3nc-2c(C(=O)NC2C(=O)NC(C(C)C)C(=O)N3CCCC3C(=O)N(C)CC(=O)N(C)C(C(C)C)C(=O)OC2C)c(N)c1=O (stereo not given) (I: TVP[Sar][NMeV] / II: TVP[Sar][NMeV]; ester I:1-I:C, II:1-II:C; linker I:N-II:N via Actinocin(9to1); configuration not given here) |  | -100% |
| O[C@H](c1cc(C(F)(F)F)nc2c(C(F)(F)F)cccc12)[C@H]1CCCCN1 |  | -98.4% [at 14.2 µM] |
| C/C(=C\c1csc(C)n1)[C@@H]1C[C@@H]2O[C@]2(C)CCC[C@H](C)[C@H](O)[C@@H](C)C(=O)C(C)(C)[C@@H](O)CC(=O)O1 |  | -97.6% |
| C[C@H]1Cc2c([nH]c3cc(Cl)c(F)cc23)[C@@]2(N1)C(=O)Nc1ccc(Cl)cc12 |  | -102% |
| CCOc1ccccc1O[C@H](c1ccccc1)[C@H]1CNCCO1 |  | 154% |
| CC[C@@H](C)[C@H]1O[C@]2(CC[C@H]1C)C[C@@H]1C[C@@H](CC=C(C)[C@@H](O[C@H]3C[C@H](OC)[C@@H](O[C@H]4C[C@H](OC)[C@@H](O)[C@H](C)O4)[C@H](C)O3)[C@@H](C)C=CC=C3CO[C@@H]4[C@H](O)C(C)=C[C@@H](C(=O)O1)[C@]34O)O2 |  | -102% |
| CN(C)c1ccc2nc3ccc(=[N+](C)C)cc-3sc2c1 | 0.0049 µM (active) |  |
| C[C@@H]1[C@@H](CC(C[C@H]2O[C@@H]3O[C@]4(C)CC[C@@H]5[C@H](C)CC[C@@H]([C@H]2C)[C@@]35OO4)C(=O)NCc2ccc(F)cc2)O[C@@H]2O[C@]3(C)CC[C@H]4[C@H](C)CC[C@@H]1[C@@]24OO3 (stereo not given in full) |  | -102% |
| CCOc1ccc(F)cc1C1(O)C(N)=Nc2ccc(Cl)cc21 (stereo not given) |  | 136% |

| Structure (SMILES) | Potency | activity change, negative = inhibition |
| --- | --- | --- |
| O=CN(O)CCCP(=O)(O)O | 0.473 µM (active) |  |
| C=CC(C)=C[C@@]1(C)SC(=O)C(C)=C1O |  | -13.8% |
| C=Cc1c(C)c2cc3nc(cc4[nH]c(cc5nc(cc1[nH]2)C(C)=C5CCC(=O)OC)c(CCC(=O)O)c4C)[C@@]1(C)C3=CC=C(C(=O)OC)[C@H]1C(=O)OC |  | -98.4% [at 14.2 µM] |
| C[C@@H]1Cc2c([nH]c3cc(Cl)c(F)cc23)[C@]2(N1)C(=O)Nc1ccc(Cl)cc12 |  | 155% |
| CN(C)CCOC(c1ccccc1)c1ccccc1 |  | -20.8% |
| CCc1nc(N)nc(N)c1-c1ccc(Cl)cc1 |  | -100% |
| CCCC(=O)O[C@]1(C(=O)CCl)[C@H](C)C[C@@H]2[C@H]3CCC4=CC(=O)C=C[C@]4(C)[C@@]3(F)C(=O)C[C@@]21C |  | 133% |
| CN(C)CC/C=C1\c2ccccc2COc2ccccc21 | 2.54 µM (active) |  |
| COc1cc2c(cc1C(F)(F)F)N(C(=O)Nc1cc(F)cc(-c3cccnc3)c1)CC2 | 3.35 µM (active) |  |
| Cc1cccc(C)c1OCC(=O)N[C@@H](Cc1ccccc1)[C@@H](O)C[C@H](Cc1ccccc1)NC(=O)[C@H](C(C)C)N1CCCNC1=O |  | 141% |
| C[C@H]1[C@@H](CCC(=O)Nc2ccc(F)cc2)O[C@@H]2O[C@]3(C)CC[C@@H]4[C@H](C)CC[C@@H]1[C@@]24OO3 | 0.0067 µM (active) |  |
| C[C@H](N)CN1CCc2ccc(Br)cc21 | 1.5 µM (active) |  |
| CC(C)N=C(N)N=C(N)Nc1ccc(Cl)cc1 | 0.0298 µM (active) |  |
| C[C@@H]1CCC2[C@@H](C)[C@@H](O)O[C@@H]3O[C@@]4(C)CC[C@@H]1[C@@]23OO4 (stereo not given in full) |  | -100% |
| Cc1cccc(C)c1NC(=O)C(C)N (stereo not given) |  | 140% [at 14.2 µM] |
| CCCCN(CCCC)CCC(O)c1cc2c(Cl)cc(Cl)cc2c2cc(C(F)(F)F)ccc12 (stereo not given) | 0.0051 µM (active) |  |
| NC(=NCc1ccccc1)NC(=O)c1nc(Cl)c(N)nc1N |  | -98.8% |
